# What was measured:
# [1] = molecular target: Protein kinase C gamma type (Homo sapiens) (UniProt P05129); settings: at 1 µM;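 also: each value is an averaged percent inhibition of the enzyme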
# [2] = molecular target: T1, Protein kinase C iota type (Homo sapiens) (UniProt P41743); settings: at 0.1 µM
# T1 sequence (whole entry): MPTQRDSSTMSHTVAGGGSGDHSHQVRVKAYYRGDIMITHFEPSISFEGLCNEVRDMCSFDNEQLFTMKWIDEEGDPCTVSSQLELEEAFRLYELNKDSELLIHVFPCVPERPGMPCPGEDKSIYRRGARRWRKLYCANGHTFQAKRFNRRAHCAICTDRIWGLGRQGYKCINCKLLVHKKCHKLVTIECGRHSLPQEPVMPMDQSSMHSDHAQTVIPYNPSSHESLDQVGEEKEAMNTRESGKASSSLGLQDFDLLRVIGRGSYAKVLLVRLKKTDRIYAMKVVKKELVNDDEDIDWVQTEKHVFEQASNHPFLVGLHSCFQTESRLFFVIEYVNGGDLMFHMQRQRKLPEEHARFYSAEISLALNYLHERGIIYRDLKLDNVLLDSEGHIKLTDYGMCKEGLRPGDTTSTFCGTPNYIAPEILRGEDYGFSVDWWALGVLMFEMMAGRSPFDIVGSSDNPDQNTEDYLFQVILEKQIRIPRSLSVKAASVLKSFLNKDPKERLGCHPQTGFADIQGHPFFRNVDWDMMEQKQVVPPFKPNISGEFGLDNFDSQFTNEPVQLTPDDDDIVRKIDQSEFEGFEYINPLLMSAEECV
# [3] = molecular target: T1, Protein kinase C iota type (Homo sapiens); settings: at 1 µM
# [4] = molecular target: Protein kinase C theta type (Homo sapiens) (UniProt Q04759); settings: at 0.1 µM
# [5] = molecular target: Protein kinase C theta type (Homo sapiens) (UniProt Q04759); settings: at 1 µM
# [6] = molecular target: Protein kinase C beta type (Homo sapiens) (UniProt P05771); settings: at 0.1 µM
# [7] = molecular target: Protein kinase C beta type (Homo sapiens) (UniProt P05771); settings: at 1 µM
# [8] = molecular target: T2, Serine/threonine-protein kinase D1 (Homo sapiens) (UniProt Q15139); settings: at 0.1 µM
# T2 sequence (whole entry): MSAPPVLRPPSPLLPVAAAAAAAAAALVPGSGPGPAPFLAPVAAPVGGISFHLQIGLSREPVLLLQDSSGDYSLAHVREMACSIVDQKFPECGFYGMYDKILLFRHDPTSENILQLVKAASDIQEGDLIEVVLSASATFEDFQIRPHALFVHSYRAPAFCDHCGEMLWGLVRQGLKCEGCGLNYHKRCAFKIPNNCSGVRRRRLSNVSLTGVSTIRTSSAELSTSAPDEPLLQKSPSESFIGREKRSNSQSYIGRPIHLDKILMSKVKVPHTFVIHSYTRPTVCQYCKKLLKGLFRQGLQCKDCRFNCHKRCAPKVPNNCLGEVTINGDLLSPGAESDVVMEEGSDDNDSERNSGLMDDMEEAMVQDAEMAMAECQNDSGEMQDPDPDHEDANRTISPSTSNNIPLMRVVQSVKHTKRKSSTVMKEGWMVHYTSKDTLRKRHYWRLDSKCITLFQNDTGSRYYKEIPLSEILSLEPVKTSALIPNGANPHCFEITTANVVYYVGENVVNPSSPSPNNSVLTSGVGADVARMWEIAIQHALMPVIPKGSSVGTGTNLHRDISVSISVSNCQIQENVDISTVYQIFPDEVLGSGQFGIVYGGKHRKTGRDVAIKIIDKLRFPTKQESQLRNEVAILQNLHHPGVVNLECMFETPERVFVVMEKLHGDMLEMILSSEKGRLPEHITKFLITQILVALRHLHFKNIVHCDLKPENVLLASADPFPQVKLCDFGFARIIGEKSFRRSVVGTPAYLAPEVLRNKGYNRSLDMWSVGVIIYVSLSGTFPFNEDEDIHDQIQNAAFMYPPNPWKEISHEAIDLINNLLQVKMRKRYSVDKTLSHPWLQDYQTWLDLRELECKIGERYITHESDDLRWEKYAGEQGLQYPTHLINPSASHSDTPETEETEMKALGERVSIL
# [9] = molecular target: T2, Serine/threonine-protein kinase D1 (Homo sapiens); settings: at 1 µM
# [10] = molecular target: T3, Serine/threonine-protein kinase D2 (Homo sapiens) (UniProt Q9BZL6); settings: at 0.1 µM
# T3 sequence (whole entry): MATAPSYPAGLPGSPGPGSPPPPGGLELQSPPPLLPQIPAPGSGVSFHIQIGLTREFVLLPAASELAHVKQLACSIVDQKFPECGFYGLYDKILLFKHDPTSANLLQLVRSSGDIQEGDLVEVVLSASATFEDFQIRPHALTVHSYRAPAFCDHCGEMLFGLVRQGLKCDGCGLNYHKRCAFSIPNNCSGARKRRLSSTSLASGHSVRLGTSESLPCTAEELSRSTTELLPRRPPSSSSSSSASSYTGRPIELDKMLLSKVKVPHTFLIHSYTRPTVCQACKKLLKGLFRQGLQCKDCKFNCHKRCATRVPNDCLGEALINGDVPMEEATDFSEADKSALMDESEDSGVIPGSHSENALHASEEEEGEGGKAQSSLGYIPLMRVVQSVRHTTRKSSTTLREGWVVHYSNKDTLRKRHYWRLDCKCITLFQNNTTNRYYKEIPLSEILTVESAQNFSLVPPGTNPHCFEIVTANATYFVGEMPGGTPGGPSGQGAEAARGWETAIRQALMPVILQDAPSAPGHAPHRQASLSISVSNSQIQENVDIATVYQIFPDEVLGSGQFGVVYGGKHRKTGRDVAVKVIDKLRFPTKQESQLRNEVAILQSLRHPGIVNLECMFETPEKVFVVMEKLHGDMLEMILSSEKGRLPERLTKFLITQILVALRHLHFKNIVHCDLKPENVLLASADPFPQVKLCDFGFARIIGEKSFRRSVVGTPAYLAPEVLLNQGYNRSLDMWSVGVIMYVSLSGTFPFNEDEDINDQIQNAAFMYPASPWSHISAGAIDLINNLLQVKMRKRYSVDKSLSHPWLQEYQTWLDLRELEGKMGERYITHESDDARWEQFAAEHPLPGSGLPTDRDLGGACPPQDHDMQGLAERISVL
# [11] = molecular target: T3, Serine/threonine-protein kinase D2 (Homo sapiens); settings: at 1 µM
# [12] = molecular target: T4, Serine/threonine-protein kinase D3 (Homo sapiens) (UniProt O94806); settings: at 0.1 µM
# T4 sequence (whole entry): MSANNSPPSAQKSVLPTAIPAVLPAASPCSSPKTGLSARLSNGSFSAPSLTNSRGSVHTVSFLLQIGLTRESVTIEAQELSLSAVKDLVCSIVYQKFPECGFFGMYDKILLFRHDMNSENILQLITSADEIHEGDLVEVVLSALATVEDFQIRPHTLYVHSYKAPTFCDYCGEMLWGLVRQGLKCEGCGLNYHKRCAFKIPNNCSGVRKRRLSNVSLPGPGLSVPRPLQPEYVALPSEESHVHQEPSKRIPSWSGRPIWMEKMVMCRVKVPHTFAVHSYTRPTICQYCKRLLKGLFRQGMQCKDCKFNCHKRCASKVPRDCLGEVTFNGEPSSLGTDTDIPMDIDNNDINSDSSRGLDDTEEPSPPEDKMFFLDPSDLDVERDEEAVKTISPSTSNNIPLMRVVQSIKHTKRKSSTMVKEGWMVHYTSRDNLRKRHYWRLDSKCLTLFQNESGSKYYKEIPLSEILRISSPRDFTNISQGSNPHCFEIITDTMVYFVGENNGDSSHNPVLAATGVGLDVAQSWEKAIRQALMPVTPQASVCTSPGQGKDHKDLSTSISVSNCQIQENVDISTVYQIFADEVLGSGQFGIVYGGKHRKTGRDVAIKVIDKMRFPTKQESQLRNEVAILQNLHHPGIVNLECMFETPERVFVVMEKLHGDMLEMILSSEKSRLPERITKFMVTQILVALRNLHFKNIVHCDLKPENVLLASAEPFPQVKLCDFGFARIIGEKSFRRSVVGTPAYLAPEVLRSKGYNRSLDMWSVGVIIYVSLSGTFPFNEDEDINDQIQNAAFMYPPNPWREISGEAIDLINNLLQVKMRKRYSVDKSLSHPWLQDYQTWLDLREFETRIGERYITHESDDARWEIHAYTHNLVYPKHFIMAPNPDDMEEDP
# [13] = molecular target: T4, Serine/threonine-protein kinase D3 (Homo sapiens); settings: at 1 µM
# [14] = molecular target: T5, cGMP-dependent protein kinase 1 (Homo sapiens) (UniProt Q13976); settings: at 0.1 µM
# T5 sequence (whole entry): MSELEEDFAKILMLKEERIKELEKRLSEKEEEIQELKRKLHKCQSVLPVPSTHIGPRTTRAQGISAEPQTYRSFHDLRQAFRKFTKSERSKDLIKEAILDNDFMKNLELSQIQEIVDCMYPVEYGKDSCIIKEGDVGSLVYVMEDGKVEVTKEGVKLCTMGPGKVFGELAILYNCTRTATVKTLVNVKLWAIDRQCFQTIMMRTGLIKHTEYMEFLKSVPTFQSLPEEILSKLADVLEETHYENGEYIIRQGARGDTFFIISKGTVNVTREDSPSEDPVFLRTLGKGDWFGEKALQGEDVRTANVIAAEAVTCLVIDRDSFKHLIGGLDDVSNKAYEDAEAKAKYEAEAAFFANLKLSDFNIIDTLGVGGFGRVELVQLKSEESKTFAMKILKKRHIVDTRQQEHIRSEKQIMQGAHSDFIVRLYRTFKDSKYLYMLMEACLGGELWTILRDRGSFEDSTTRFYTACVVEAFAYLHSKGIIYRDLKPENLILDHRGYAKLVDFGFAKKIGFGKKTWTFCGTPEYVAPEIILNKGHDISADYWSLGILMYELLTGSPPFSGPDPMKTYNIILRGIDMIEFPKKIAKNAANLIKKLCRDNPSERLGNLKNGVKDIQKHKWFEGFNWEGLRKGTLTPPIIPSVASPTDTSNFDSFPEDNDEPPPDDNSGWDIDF
# [15] = molecular target: T5, cGMP-dependent protein kinase 1 (Homo sapiens); settings: at 1 µM
# [16] = molecular target: T6, cGMP-dependent protein kinase 2 (Homo sapiens) (UniProt Q13237); settings: at 0.1 µM
# T6 sequence (whole entry): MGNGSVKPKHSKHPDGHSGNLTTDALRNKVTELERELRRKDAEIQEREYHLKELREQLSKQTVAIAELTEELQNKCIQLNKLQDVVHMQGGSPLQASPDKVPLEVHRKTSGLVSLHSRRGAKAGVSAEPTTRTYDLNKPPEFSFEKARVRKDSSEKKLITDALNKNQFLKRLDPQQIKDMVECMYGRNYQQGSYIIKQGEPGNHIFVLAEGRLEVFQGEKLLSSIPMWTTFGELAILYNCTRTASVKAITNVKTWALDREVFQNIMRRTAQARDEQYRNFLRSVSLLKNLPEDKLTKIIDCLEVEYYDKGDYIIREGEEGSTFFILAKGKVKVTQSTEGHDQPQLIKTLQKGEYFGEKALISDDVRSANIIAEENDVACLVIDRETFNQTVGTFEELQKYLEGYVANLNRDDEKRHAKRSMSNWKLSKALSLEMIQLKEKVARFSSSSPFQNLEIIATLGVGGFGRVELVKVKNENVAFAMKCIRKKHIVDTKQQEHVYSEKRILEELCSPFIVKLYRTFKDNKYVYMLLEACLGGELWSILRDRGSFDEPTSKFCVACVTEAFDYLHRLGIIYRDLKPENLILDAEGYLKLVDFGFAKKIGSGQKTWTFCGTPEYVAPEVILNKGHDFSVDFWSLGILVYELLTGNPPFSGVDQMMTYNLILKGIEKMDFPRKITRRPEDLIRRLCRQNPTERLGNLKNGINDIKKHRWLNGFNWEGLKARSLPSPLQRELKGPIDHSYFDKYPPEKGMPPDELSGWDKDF
# [17] = molecular target: T6, cGMP-dependent protein kinase 2 (Homo sapiens); settings: at 1 µM
# [18] = molecular target: T7, cAMP-dependent protein kinase catalytic subunit PRKX (Homo sapiens) (UniProt P51817); settings: at 0.1 µM
# T7 sequence (whole entry): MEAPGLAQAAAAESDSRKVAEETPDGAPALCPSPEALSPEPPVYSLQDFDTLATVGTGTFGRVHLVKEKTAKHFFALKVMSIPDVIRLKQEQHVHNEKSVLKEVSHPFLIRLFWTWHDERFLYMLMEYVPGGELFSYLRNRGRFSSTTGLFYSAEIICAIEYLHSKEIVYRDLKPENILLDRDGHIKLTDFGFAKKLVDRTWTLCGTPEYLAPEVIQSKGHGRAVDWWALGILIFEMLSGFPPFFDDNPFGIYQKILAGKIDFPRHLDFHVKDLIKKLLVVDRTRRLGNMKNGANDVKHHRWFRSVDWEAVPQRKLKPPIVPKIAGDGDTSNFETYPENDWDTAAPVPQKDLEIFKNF
# [19] = molecular target: T7, cAMP-dependent protein kinase catalytic subunit PRKX (Homo sapiens); settings: at 1 µM
# [20] = molecular target: Rho-associated protein kinase 1 (Homo sapiens) (UniProt Q13464); settings: at 0.1 µM;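 also: values are mean percent inhibition of ROCK1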
# Rho-associated protein kinase 1 (Homo sapiens), sequence (Q13464 2-1354 limits assumed): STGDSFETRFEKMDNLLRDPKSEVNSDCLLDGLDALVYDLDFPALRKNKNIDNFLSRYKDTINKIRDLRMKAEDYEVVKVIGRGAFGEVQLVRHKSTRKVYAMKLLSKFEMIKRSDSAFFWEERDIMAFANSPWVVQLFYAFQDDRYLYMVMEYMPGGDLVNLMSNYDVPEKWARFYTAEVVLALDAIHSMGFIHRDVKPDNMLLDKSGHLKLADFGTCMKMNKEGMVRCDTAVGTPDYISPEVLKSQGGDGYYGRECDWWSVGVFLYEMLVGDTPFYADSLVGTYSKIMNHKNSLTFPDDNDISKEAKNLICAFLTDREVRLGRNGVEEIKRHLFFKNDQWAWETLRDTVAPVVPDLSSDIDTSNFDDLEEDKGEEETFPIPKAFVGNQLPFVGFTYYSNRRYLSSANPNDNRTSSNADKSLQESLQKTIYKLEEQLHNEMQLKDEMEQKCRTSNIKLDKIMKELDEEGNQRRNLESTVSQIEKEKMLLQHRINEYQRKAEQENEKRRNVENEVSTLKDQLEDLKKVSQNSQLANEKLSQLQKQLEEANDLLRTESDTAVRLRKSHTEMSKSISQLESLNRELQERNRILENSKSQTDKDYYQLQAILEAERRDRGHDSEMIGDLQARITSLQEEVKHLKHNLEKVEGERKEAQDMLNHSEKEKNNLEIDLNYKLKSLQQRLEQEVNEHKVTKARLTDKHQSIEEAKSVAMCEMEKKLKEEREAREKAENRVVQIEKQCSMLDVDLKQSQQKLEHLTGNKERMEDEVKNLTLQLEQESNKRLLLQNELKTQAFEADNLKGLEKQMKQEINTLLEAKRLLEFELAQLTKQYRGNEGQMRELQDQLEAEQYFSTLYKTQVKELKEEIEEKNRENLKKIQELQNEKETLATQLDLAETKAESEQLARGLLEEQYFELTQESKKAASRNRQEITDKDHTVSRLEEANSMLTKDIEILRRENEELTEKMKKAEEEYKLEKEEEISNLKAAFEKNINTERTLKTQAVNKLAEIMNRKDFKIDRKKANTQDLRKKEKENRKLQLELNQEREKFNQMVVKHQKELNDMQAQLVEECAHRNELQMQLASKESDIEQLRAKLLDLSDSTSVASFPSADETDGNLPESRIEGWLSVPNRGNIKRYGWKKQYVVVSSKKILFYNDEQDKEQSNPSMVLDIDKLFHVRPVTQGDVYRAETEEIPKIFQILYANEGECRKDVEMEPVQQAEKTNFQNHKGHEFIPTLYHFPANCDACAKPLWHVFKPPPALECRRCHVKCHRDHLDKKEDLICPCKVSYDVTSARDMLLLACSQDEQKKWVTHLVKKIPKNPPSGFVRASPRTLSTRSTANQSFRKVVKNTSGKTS
# Protein kinase C theta type (Homo sapiens), sequence (Q04759 whole entry, looked up): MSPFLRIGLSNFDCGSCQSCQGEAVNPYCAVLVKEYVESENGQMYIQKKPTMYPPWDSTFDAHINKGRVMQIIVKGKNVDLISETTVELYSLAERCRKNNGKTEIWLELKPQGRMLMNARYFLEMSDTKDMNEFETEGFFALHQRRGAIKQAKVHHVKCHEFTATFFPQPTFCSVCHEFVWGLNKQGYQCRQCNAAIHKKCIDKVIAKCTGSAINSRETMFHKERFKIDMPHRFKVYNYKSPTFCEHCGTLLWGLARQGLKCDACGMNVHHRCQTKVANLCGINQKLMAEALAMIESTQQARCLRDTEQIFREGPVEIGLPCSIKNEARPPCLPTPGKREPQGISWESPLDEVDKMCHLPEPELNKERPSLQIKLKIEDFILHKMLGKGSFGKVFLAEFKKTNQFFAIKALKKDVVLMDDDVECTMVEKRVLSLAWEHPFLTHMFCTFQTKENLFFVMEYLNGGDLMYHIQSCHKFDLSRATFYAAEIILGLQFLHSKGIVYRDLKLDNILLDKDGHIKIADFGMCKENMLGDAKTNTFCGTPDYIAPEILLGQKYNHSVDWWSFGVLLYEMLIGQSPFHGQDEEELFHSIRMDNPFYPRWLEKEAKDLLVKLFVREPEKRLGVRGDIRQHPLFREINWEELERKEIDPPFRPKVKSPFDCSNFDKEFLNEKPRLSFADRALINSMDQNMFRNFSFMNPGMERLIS
# Protein kinase C beta type (Homo sapiens), sequence (P05771 2-671 limits assumed): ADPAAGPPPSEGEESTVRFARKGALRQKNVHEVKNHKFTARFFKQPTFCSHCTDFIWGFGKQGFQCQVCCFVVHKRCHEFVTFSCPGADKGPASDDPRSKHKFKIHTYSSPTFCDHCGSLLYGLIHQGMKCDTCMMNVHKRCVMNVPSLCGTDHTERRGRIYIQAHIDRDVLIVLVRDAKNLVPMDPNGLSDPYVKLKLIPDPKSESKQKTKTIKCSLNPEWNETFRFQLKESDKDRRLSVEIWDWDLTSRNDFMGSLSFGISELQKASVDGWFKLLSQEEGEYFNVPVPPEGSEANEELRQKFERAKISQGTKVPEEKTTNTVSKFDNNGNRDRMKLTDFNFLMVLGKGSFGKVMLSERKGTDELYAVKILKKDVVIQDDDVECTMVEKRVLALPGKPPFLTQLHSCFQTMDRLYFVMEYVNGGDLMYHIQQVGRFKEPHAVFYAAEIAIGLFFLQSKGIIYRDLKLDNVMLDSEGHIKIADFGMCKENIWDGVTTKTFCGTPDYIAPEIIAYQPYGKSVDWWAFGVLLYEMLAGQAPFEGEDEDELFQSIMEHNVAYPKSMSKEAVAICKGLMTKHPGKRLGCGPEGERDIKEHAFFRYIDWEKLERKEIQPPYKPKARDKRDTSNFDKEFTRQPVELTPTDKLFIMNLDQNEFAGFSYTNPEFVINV
Structure (SMILES),inhibition [1] [%],inhibition [2] [%],inhibition [3] [%],inhibition [4] [%],inhibition [5] [%],inhibition [6] [%],inhibition [7] [%],inhibition [8] [%],inhibition [9] [%],inhibition [10] [%],inhibition [11] [%],inhibition [12] [%],inhibition [13] [%],inhibition [14] [%],inhibition [15] [%],inhibition [16] [%],inhibition [17] [%],inhibition [18] [%],inhibition [19] [%],inhibition [20] [%]
CS(=O)(=O)CCNCc1ccoc1-c1ccc2ncnc(Nc3ccc(OCc4ccccc4)cc3)c2c1,0.87,0.27,-1.03,-0.2,0.08,-0.23,0.72,1.6,2.33,1.46,1.7,0.9,1.39,-0.04,0.54,-0.54,-1.25,0.33,-0.34,-1.21
O=C(O[C@H]1CN[C@H](C#Cc2cc3ncnc(Nc4ccc5c(ccn5Cc5cc(F)ccc5F)c4)c3s2)C1)N1CCOCC1,3.05,2.82,3.06,1.84,0.91,1.75,0.99,3.66,6.58,4.5,5.35,5.21,6.35,2.6,3.55,2.56,3.72,2.19,2.67,0.77
O=C(O[C@H]1CN[C@H](C#Cc2cc3ncnc(Nc4ccc5c(cnn5Cc5ccccc5)c4)c3s2)C1)N1CCOCC1,1.11,-1.84,-0.97,-0.32,-1.1,-0.16,-0.06,2.57,1.38,1.01,1.12,0.01,1.45,-0.48,-0.54,-0.72,0.09,-0.58,-0.71,-2.14
Cc1nnc(-c2cccc(-c3ccc(C(=O)NCC4CC4)cc3)c2)o1,5.25,2.19,1.94,3.27,5.18,1.13,2.65,4.9,9.11,5.08,7.93,6.14,7.35,3.58,5.43,3.23,3.44,3.54,4.63,0.97

# — ChEMBL document CHEMBL1961873, “Compounds: GSK PKIS; Assays: Nanosyn kinase panel” (2012)
